Screening data as filed in PubChem.
Hits are enriched below; roughly 2.8% of the tested compounds scored in any of these assays.
HepG2 tox-1 = qHTS for Inhibitors of TGF-b: Cytotox Counterscreen; HepG2 CAGA-GFP viability, ATP luminescence, 18 h; Potency, µM (highest dose often 46.1 µM), most hits filed as cytotoxic; hit rate 0.76% among 410,000
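CellTiter-Glo luminescence gave cytotoxicity after 18 hours at 37 degrees C. The cells were HepG2 CAGA-GFP in 1% FBS DMEM, stimulated with 500 pg/mL TGF-beta after compound addition. %Activity was normalised to no-cell wells (complete cell-killing) and DMSO (no toxicity), and curves were fitted and classified.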
TGFb SMAD3 inh = qHTS for Inhibitors of TGF-b; HepG2 CAGA-GFP TGF-b/SMAD3 reporter, GFP fluorescence, 18 h; TGF-beta stimulated, 500 pg/mL final; Potency, µM (titrated, usually from 46.1 µM), hits mostly inhibitors; hit rate 1.2% among 410,000; AID 588855, 2011; also: nearly all actives have a fitted effect of over 65% in size
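HEPG2 CAGA-GFP reporter cells (1000/well, DMEM with 1% FBS) received compounds, then recombinant TGF-beta at 500 pg/mL final for 18 hours at 37 degrees C. Per-cell GFP summed per well was normalised to unstimulated and stimulated DMSO controls before curve fitting.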
HTT aggregate = qHTS Multiplex Assay to Identify Dual Action Probes in a Cell Model of Huntington: Aggregate Formation (GFP). PC12 HttQ103-GFP aggregates, Acumen cytometry, 40 h. Potency, µM (highest dose often 46.1 µM), actives largely listed as inhibitors. hit rate 1.1% among 220,000; also: nearly all actives have a fitted effect of over 60% in size
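PC12/HTTQ103-GFP, ecdysone-inducible; teb 100 nM; cpd qHTS titration; GFP aggregates read on laser cytometer, Ex 488/Em 500-530 nm.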
ATXN2 expr inh = Primary qHTS for Inhibitors of ATXN expression; HEK-293 ATXN2-luciferase reporter, luminescence, 24 h; hit rate 0.72% among 360,000; Potency, µM (highest dose often 57 µM), hits mostly inhibitors; also: nearly all actives have a fitted effect of over 55% in size
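qHTS (up to 57 uM final) was run with 24 h compound exposure of reporter cells at 37 °C. Each well was multiplexed: SteadyGlo luminescence measured ATXN2-luciferase expression after a fluorogenic Gly-Phe-AFC viability readout (25 uM final).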
HTT ATP protect = qHTS Multiplex Assay to Identify Dual Action Probes in a Cell Model of Huntington: Cytoprotection (ATP) | Potency, µM (doses to about 56.4 µM), usual class: activators | PC12 HTT-Q103 induced, cytoprotection, ATP luminescence, 40 h | hit rate 0.14% among 230,000 | AID 1471, 2008; also: nearly all actives have a fitted effect of over 45% in size
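Readout: ATPlite luminescence (ATP level). Model: stable PC12, inducible Htt exon1 Q103-GFP. Inducer: tebufenozide, 100 nM final. Compounds: dose series. No G418 in medium.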
ATXN viability = Viability Counterscreen for Primary qHTS for Inhibitors of ATXN expression | S2 cells (HEK-293 line with an ATXN2-luciferase reporter) viability, CellTiter-Fluor protease fluorescence, 24 h | Potency, µM (highest dose often 56.7 µM), actives largely listed as cytotoxic | hit rate 0.49% among 400,000; also: nearly all actives have a fitted effect of over 40% in size
TGFb CAGA inh = qHTS for Inhibitors of TGF-b: Confirmation of Cherry Picks. shares compounds with TGFb SMAD3 inh. HepG2 CAGA-GFP TGF-b reporter, GFP fluorescence, 18 h; cells stimulated with TGF-beta, 500 pg/mL. Potency, µM (titrated, usually from 46.1 µM), most hits filed as inhibitors. hit rate 63% among 1,600; also: nearly all actives have a fitted effect of over 65% in size
HepG2 tox-2 = qHTS for Inhibitors of TGF-b: Cytotox Counterscreen for Cherry Picks | HepG2 CAGA-GFP viability, ATP luminescence, 18 h; cells stimulated with TGF-beta, 500 pg/mL | shares compounds with TGFb SMAD3 inh | Potency, µM (titrated, usually from 46.1 µM), most hits filed as inhibitors | hit rate 27% among 1,600; also: nearly all actives have a fitted effect of over 70% in size
TGFb CCL64 inh = qHTS for Inhibitors of TGF-b: CCL64 Cells Orthogonal Assay for Cherry Picks; shares compounds with TGFb SMAD3 inh; hit rate 41% among 1,600; Potency, µM (series often up to 46.1 µM), usual class: inhibitors; CCL64 CAGA-GFP reporter, TGF-b stimulated, GFP fluorescence, 18 h; also: nearly all actives have a fitted effect of over 65% in size
COP TGFb inh = qHTS for Inhibitors of TGF-b: Hit Validation in HepG2 Cells using COP promoter | shares compounds with TGFb SMAD3 inh | HepG2 COP-GFP TGF-b reporter, GFP fluorescence, 18 h; cells stimulated by added recombinant TGF-beta | Potency, µM (top dose mostly 46.1 µM), usual class: inhibitors | hit rate 3% among 1,600; also: nearly all actives have a fitted effect of over 70% in size
Numbers stand for hits; . = inactive; ? = inconclusive; / = not tested or not shown; [ ] = remark or other dose. Calls follow the shape of the dose curve; as a rule, active = well fitted curve in the direction sought with a large enough effect; inconclusive = small, poorly fitted or top-dose-only effect, or another doubt; inactive = no such curve, though single readings can be large; an effect the other way counts as inactive or inconclusive.

SMILES	HepG2 tox-1	TGFb SMAD3 inh	HTT aggregate	ATXN2 expr inh	HTT ATP protect	ATXN viability	TGFb CAGA inh	HepG2 tox-2	TGFb CCL64 inh	COP TGFb inh
COc1cccc(-c2nc(N3CCCCC3)c3ccccc3n2)c1O	.	11.2µM	/	.	/	.	18.4µM	?	?	.
CC(=O)Nc1ccc(S(=O)(=O)N2CCN(Cc3ccncc3)CC2)cc1	.	.	.	.	.[1.9 µM]	.	/	/	/	/
Cc1ccc2nc(-c3ccco3)c(CC3CCCCC3)n2c1	.	10µM	/	.	/	/	?	?	21µM	.
C#Cc1ccc(NC(=O)C2(C)CCN2C(=O)c2ccccc2CCc2ccccc2)cc1 (stereo unspecified)	.	?	/	.	/	.	?	.	?	.
COc1ccc(OCCn2c(=N)n(CCO)c3ccccc32)cc1	.	.	.	.	.[10 µM]	.	/	/	/	/
CC(=O)c1ccc(-c2cnc3c(NC=O)cc(-c4ccc(C(=O)N5CCOCC5)cc4)cn23)cc1	.	?	/	.	/	.	?	?	?	.
CCCCC(=O)O[C@]1(C(=O)CO)CCC2C3CCC4=CC(=O)CCC4(C)C3C(O)CC21C (stereo partly specified)	/	/	.	/	.	/	/	/	/	/
C=C(C)C(O)Cc1c(OC)ccc(C(=O)/C=C/c2ccc(O)cc2)c1O (stereo unspecified)	.	.	/	.	/	?	/	/	/	/
C=CC[C@@H](CC(=O)N(CCO)Cc1ccccc1)C(=O)N[C@@H](COC(=O)[C@@H](CC=C)Cc1ccc(F)cc1)Cc1ccccc1	.	.	/	?	/	?	/	/	/	/
O=C(CSC1=NCCS1)Nc1ccnc2ccccc12	.	?	10µM	.	.	.	10.3µM	.	.	.
NC(=O)c1ccsc1NC(=O)c1ccc(S(=O)(=O)N2CCCc3ccccc32)cc1	.	11.2µM	.	?	/	?	5.17µM	?	16.4µM	.
CC(C)C[C@H](NC(=O)[C@H](CCC(N)=O)NC(=O)[C@H](CCCCN)NC(=O)[C@H](CCC(N)=O)NC(=O)[C@@H](N)CCC(=O)O)C(=O)N[C@@H](CCC(N)=O)C(=O)O	/	/	/	/	.	/	/	/	/	/
O=C(OCC(COC(=O)c1cccnc1)(COC(=O)c1cccnc1)COC(=O)c1cccnc1)c1cccnc1	/	/	/	.	/	.	/	/	/	/
O=C(NCCc1nnc2n1CCN(Cc1cc3ccccc3o1)CC2)c1ccoc1	/	/	/	/	/	.	/	/	/	/
COc1cc(C=c2c3ccccc3n3c2cc(-c2ccccc2)[n+]3C)cc(OC)c1OC	.	?	/	?	/	?	/	/	/	/
OCCCNc1cc(-c2ccnc(Nc3cccc(Cl)c3)n2)ccn1	.	0.282µM	0.708µM	0.159µM	.[10 µM]	?	0.058µM	0.231µM	0.184µM	.
O=C(CN(CCc1ccccc1)S(=O)(=O)c1ccc(Cl)cc1)N/N=C/c1ccc2c(c1)OCO2	.	?	.	.	.[10 µM]	?	?	.	.	.
